{"source": "ChEMBL document CHEMBL4513216", "about": "“Probing the Open Global Health Chemical Diversity Library for Multistage-Active Starting Points for Next-Generation Antimalarials” (ACS Infect Dis, 2020)", "note": "The whole screen tested about 69,000 compounds, of which about 8,600 (12%) showed an effect of 50% or more. This is one part of a sample in which strong results are shown more often than they occur."}
{"system": "Plasmodium berghei", "assay": "Screen against P. berghei liver stage (PbLuc), transformed with Luciferase, at 10uM", "type": "functional, HepG2", "settings": "tested at 10 uM", "units": {"INHIBITION": "%"}}
{"smiles": "CC(C)N(C(=O)Cn1nnnc1CCc1ccccc1)C(C)C", "INHIBITION": 37.7}
{"smiles": "CCOCC(=O)Nc1cc(-c2cccc(F)c2F)n[nH]1", "INHIBITION": 10.7}
{"smiles": "COc1ccc(CNC(=O)NC(C)(CO)C2CC2)c(C(F)(F)F)c1", "note": "(centres undefined)", "INHIBITION": 17.8}
{"smiles": "CN1CC2(CCN(C(=O)CCc3nc4cccnc4n3C)C2)OC1=O", "note": "(centres undefined)", "INHIBITION": -19.1}
{"smiles": "COc1cccc2ccc(CN3CCN(c4ncccc4C)CC3)nc12", "INHIBITION": 61.1}
{"smiles": "CNC(=O)CCc1cc(C2CCCCN2C)nc(C)n1", "note": "(centres undefined)", "INHIBITION": -11.3}
{"smiles": "O=C(NCc1ccccn1)[C@@H]1COC[C@H]2CN(C3CCC3)C[C@H]21", "INHIBITION": 26.4}
{"smiles": "CN(CCN1CCOCC1)C(=O)CCCc1ccccc1", "INHIBITION": -57.6}
{"smiles": "Cc1ccccc1CC(C)NCc1c(C)nn(C)c1N1CCOCC1", "note": "(centres undefined)", "INHIBITION": 13.5}
{"smiles": "Cn1cc(CN2CCC[C@]3(C[C@@H](Oc4ncccc4F)CO3)C2)cn1", "INHIBITION": 35.5}
{"smiles": "Cc1noc(C)c1CN1CCOC2(CCCN(c3ncccn3)C2)C1", "note": "(centres undefined)", "INHIBITION": -21.1}
{"smiles": "COc1ccc2cc(C3CN(C(=O)CCNC(C)=O)CCO3)ccc2c1", "note": "(centres undefined)", "INHIBITION": 81.9}
{"smiles": "Cc1cccc(S(=O)(=O)N2CSCC2C(=O)NCC2CC2)c1", "note": "(centres undefined)", "INHIBITION": -14.3}
{"smiles": "CSc1cccc(CN(C)C(=O)CN2CCN(c3ncccn3)CC2)c1", "INHIBITION": 10.6}
{"smiles": "CC(C)CN1CCC2(COCc3cnc(-c4ccccc4)nc32)C1", "note": "(centres undefined)", "INHIBITION": 69.3}
{"smiles": "Cc1cc(C)n(-c2nc(C(=O)NCCN3CCC(C)CC3)cs2)n1", "INHIBITION": 61}
{"smiles": "CC(=O)c1cc2ncc(C(=O)NC3CCCC3)cc2[nH]1", "INHIBITION": 8.52}
{"smiles": "CC[C@H](C)[C@H](N)C(=O)N1CC(=O)c2sc(Nc3ccc(F)cc3)nc2C1", "INHIBITION": 14.5}
{"smiles": "CCc1ccc(C2COCCN2C(=O)NCc2cccc(C#N)c2)o1", "note": "(centres undefined)", "INHIBITION": -92.8}
{"smiles": "O=C(c1ccco1)N1CCCC2(CCN(CCN3CCCC3)C2=O)C1", "note": "(centres undefined)", "INHIBITION": 58.5}
{"smiles": "N#Cc1cccc(C(=O)N2CCCC(C(=O)CCc3ccccc3)C2)c1", "note": "(centres undefined)", "INHIBITION": -8.66}
{"smiles": "Cn1ncc2c1CCCC2NCc1cccnc1", "note": "(centres undefined)", "INHIBITION": 3.3}
{"smiles": "CC(=O)Nc1c(C)noc1C=Cc1ccc(S(=O)(=O)NC2CC2)cc1", "INHIBITION": 47.2}
{"smiles": "COc1ccc(-c2cc(C3CCN(C(C)=O)CC3)ccn2)cc1", "INHIBITION": -24.1}
{"smiles": "COC(=O)c1ccc(S(=O)(=O)NC2CNC(=O)C2)cc1", "note": "(centres undefined)", "INHIBITION": 60.6}
{"smiles": "COc1ccc(CN2C[C@H](N3CCCC3=O)[C@@H]3OCCC[C@@H]32)cc1", "INHIBITION": 48.2}
{"smiles": "NS(=O)(=O)CC1CCN(c2ncccc2C(F)(F)F)CC1", "INHIBITION": 20.6}
{"smiles": "Cc1nn(C)c2c(N3CCN(C(=O)C4CCCCC4)CC3)ncnc12", "INHIBITION": 44.1}
{"smiles": "CCc1nnc2n1CCN(C(=O)CCOc1cc(C)ccc1C)C2", "INHIBITION": -3.19}
